The panel holds about 83,000 compounds, 20% with a hit somewhere; the sample as a whole holds those more often.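 Activity criterion: percent growth below 10, measured after cells in 96-well plates were exposed to a single compound concentration for 48 hours.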 The source made the active and inactive calls.
Tests used:
Assay in all cases: NCI-60 one-dose screen, 48 h (100 = growth as untreated, 0 = no growth, -100 = all killed)
RPMI-8226 leukemia = details: 10 µM unless noted
OVCAR-8 ovarian = details: 10 µM unless noted
OVCAR-5 ovarian = details: 10 µM unless noted
OVCAR-4 ovarian = details: 10 µM unless noted
SK-OV-3 ovarian = details: 10 µM unless noted
IGROV1 ovarian = details: 10 µM unless noted
OVCAR-3 ovarian = details: 10 µM unless noted
HS 578T breast = details: 10 µM unless noted
NCI/ADR-RES ovarian = details: 10 µM unless noted
T-47D breast = details: 10 µM unless noted
MDA-MB-435 melanoma = details: 10 µM unless noted
SW-620 colon = details: 10 µM unless noted
MCF7 breast = details: 10 µM
HCT-116 colon = details: 10 µM unless noted
HCC-2998 colon = details: 10 µM unless noted
KM12 colon = details: 10 µM unless noted

Measured: growth

O=c1oc2ccc(-c3ccc(F)cc3F)cc2c(=O)n1-c1cccc(C(F)(F)F)c1
active: RPMI-8226 leukemia -6.6% | OVCAR-8 ovarian 8.92% | SK-OV-3 ovarian -9.56% | OVCAR-3 ovarian 7.84% | HS 578T breast 8.28% | NCI/ADR-RES ovarian 7.17% | T-47D breast -13.7% | MDA-MB-435 melanoma 5.25% | MCF7 breast 3.59% | HCT-116 colon 8.28% | KM12 colon 3.37%
inactive: OVCAR-5 ovarian 12.1% | OVCAR-4 ovarian 19.2% | IGROV1 ovarian 20.5% | SW-620 colon 12.6% | HCC-2998 colon 22.9%

Brc1ccc(Nc2nc3ccccc3nc2Nc2ccc(Br)cc2)cc1
active: RPMI-8226 leukemia -12.3% | OVCAR-8 ovarian -31.4% | OVCAR-5 ovarian 6.38% | SK-OV-3 ovarian -16.7% | IGROV1 ovarian 1.3% | OVCAR-3 ovarian -55.4% | HS 578T breast -1.34% | NCI/ADR-RES ovarian 5.04% | T-47D breast -4.85% | MDA-MB-435 melanoma -60.2% | SW-620 colon -69.9% | MCF7 breast 1.16% | HCT-116 colon -86.3% | KM12 colon -55.3%
inactive: OVCAR-4 ovarian 12.7%

O=c1oc2ccc(Cl)cc2c(=O)n1-c1ccc(F)cc1F
active: RPMI-8226 leukemia -1.02% | SK-OV-3 ovarian -7.81% | OVCAR-3 ovarian 6.16% | HS 578T breast 8.54% | NCI/ADR-RES ovarian 7.29% | T-47D breast -10.7% | MDA-MB-435 melanoma 3.09% | MCF7 breast 5.09% | HCT-116 colon 7.6% | KM12 colon 5.64%
inactive: OVCAR-8 ovarian 11.4% | OVCAR-5 ovarian 16.6% | OVCAR-4 ovarian 18.5% | IGROV1 ovarian 16.2% | SW-620 colon 15.6% | HCC-2998 colon 34%

O=C(CCc1nnc2sc(-c3ccc(Cl)cc3Cl)nn12)c1nc2ncccc2[nH]1
inactive: SK-OV-3 ovarian 36.1%
active: RPMI-8226 leukemia -2.08% | OVCAR-8 ovarian 0.0907% | OVCAR-5 ovarian -49.3% | OVCAR-4 ovarian -37.7% | IGROV1 ovarian -14.8% | OVCAR-3 ovarian -68.7% | HS 578T breast 0.818% | NCI/ADR-RES ovarian -3.89% | T-47D breast -26.3% | MDA-MB-435 melanoma -31.2% | SW-620 colon -30.4% | MCF7 breast 6.03% | HCT-116 colon -73.6% | HCC-2998 colon -71.6% | KM12 colon -52.2%

O=C(Nc1ccc(F)cc1F)c1cc(Br)ccc1O
inactive: IGROV1 ovarian 15.5% | HS 578T breast 10.2% | SW-620 colon 13.1% | HCC-2998 colon 13.5%
active: RPMI-8226 leukemia -10.4% | OVCAR-8 ovarian 8.63% | OVCAR-5 ovarian -7.85% | OVCAR-4 ovarian -0.761% | SK-OV-3 ovarian -21.8% | OVCAR-3 ovarian 0.111% | NCI/ADR-RES ovarian 1.62% | T-47D breast -20.1% | MDA-MB-435 melanoma 0.167% | MCF7 breast -1.09% | HCT-116 colon 1.66% | KM12 colon -0.56%

O=c1oc2ccc(I)cc2c(=O)n1-c1ccc(F)cc1F
active: RPMI-8226 leukemia 1.49% | SK-OV-3 ovarian -19.4% | OVCAR-3 ovarian 2.05% | NCI/ADR-RES ovarian 5.71% | T-47D breast -13.5% | MDA-MB-435 melanoma 1.74% | MCF7 breast 5.86% | HCT-116 colon 6.72% | KM12 colon 3.81%
inactive: OVCAR-8 ovarian 12.5% | OVCAR-5 ovarian 40% | OVCAR-4 ovarian 12.7% | IGROV1 ovarian 20.2% | HS 578T breast 19.8% | SW-620 colon 19.7% | HCC-2998 colon 26%

O=C(Nc1ccc(I)cc1F)c1cc(Br)ccc1O
inactive: OVCAR-5 ovarian 23.7% | OVCAR-4 ovarian 12.4% | IGROV1 ovarian 16.3% | HCC-2998 colon 14.6%
active: RPMI-8226 leukemia -18.9% | OVCAR-8 ovarian 7.13% | SK-OV-3 ovarian -4.76% | OVCAR-3 ovarian 8.04% | HS 578T breast -3.47% | NCI/ADR-RES ovarian 7.79% | T-47D breast -9.09% | MDA-MB-435 melanoma -3.54% | SW-620 colon 7.36% | MCF7 breast 2.45% | HCT-116 colon -8.63% | KM12 colon -7%

CC[C@]1(O)C[C@@H]2CN(CCc3c([nH]c4ccccc34)[C@@](C(=O)OC)(c3cc4c(cc3OC)N(C)[C@H]3[C@@](O)(C(=O)OC)[C@H](OC(C)=O)[C@]5(CC)C=CCN6CC[C@]43[C@@H]65)C2)C1
inactive: RPMI-8226 leukemia 11.3% | OVCAR-8 ovarian 21.5% | OVCAR-5 ovarian 17.4% | OVCAR-4 ovarian 33.7% | SK-OV-3 ovarian 43.5% | HS 578T breast 15.8% | T-47D breast 68.6% | SW-620 colon 22.7% | MCF7 breast 10.6%
active: IGROV1 ovarian 9.76% | OVCAR-3 ovarian -4.09% | NCI/ADR-RES ovarian -19.8% | MDA-MB-435 melanoma -38% | HCT-116 colon 7.92% | KM12 colon 8.64%

COc1ccc(N2C(=O)CC(c3cc(OC)c(OC)c(OC)c3)C3C2=NC(=O)N3C)cc1 (stereo not given)
inactive: RPMI-8226 leukemia 119% | OVCAR-8 ovarian 102% | OVCAR-5 ovarian 102% | OVCAR-4 ovarian 105% | SK-OV-3 ovarian 108% | IGROV1 ovarian 109% | OVCAR-3 ovarian 108% | HS 578T breast 97.1% | NCI/ADR-RES ovarian 109% | T-47D breast 95.7% | MDA-MB-435 melanoma 101% | SW-620 colon 102% | MCF7 breast 98.1% | HCT-116 colon 106% | HCC-2998 colon 117% | KM12 colon 105%

NCCNc1nc2ccc(F)cc2c2c(=O)c3cc(F)ccc3sc12
inactive: OVCAR-8 ovarian 29.9% | OVCAR-5 ovarian 81.2% | OVCAR-4 ovarian 37.2% | SK-OV-3 ovarian 77.6% | IGROV1 ovarian 22.9% | OVCAR-3 ovarian 38.1% | HS 578T breast 59.5% | NCI/ADR-RES ovarian 61.7% | T-47D breast 33.7% | MDA-MB-435 melanoma 13.4% | HCC-2998 colon 14.8% | KM12 colon 17.8%
active: RPMI-8226 leukemia 7.67% | SW-620 colon -73.5% | MCF7 breast -15.2% | HCT-116 colon -87.1%

O=c1oc2ccc(F)cc2c(=O)n1-c1ccc(Cl)cc1F
active: RPMI-8226 leukemia -23.1% | OVCAR-8 ovarian 9.27% | SK-OV-3 ovarian -11.5% | OVCAR-3 ovarian 8.61% | HS 578T breast -0.15% | NCI/ADR-RES ovarian 2.98% | T-47D breast -19% | MDA-MB-435 melanoma 1.54% | MCF7 breast 2.65% | HCT-116 colon 3.98% | HCC-2998 colon 9.7% | KM12 colon 2.07%
inactive: OVCAR-5 ovarian 17.6% | OVCAR-4 ovarian 13.3% | IGROV1 ovarian 18.9% | SW-620 colon 11.3%

O=c1oc2ccc(Br)cc2c(=O)n1-c1ccc(F)cc1F
inactive: OVCAR-8 ovarian 11% | OVCAR-5 ovarian 20.1% | OVCAR-4 ovarian 15% | IGROV1 ovarian 19.3% | SW-620 colon 16.3% | HCC-2998 colon 17.4%
active: RPMI-8226 leukemia -4.83% | SK-OV-3 ovarian -10.9% | OVCAR-3 ovarian 4.73% | HS 578T breast 5.31% | NCI/ADR-RES ovarian 5.44% | T-47D breast -9.1% | MDA-MB-435 melanoma 2.57% | MCF7 breast 2.33% | HCT-116 colon 4.49% | KM12 colon 4.24%

COc1ccc(CN2CCCC(C(=O)c3ccc(C(F)(F)F)cc3)C2)c(O)c1 (stereo not given)
active: OVCAR-3 ovarian 7.49% | NCI/ADR-RES ovarian 9.17% | MDA-MB-435 melanoma -48.9%
inactive: RPMI-8226 leukemia 11.8% | OVCAR-8 ovarian 17% | OVCAR-5 ovarian 55% | OVCAR-4 ovarian 45.4% | SK-OV-3 ovarian 26.1% | IGROV1 ovarian 47.5% | HS 578T breast 25.8% | T-47D breast 26.1% | SW-620 colon 13.4% | MCF7 breast 10.9% | HCT-116 colon 15.9% | KM12 colon 18.5%

CCOC(=O)c1cc2c(n1Cc1ccccc1)-c1oncc1CCC2
active: MDA-MB-435 melanoma -7.87%
inactive: RPMI-8226 leukemia 64.4% | OVCAR-8 ovarian 80.9% | OVCAR-5 ovarian 101% | OVCAR-4 ovarian 72.9% | SK-OV-3 ovarian 87.1% | IGROV1 ovarian 58% | OVCAR-3 ovarian 76.6% | HS 578T breast 76.5% | NCI/ADR-RES ovarian 52.3% | T-47D breast 80.7% | SW-620 colon 43% | MCF7 breast 45.8% | HCT-116 colon 64.7% | HCC-2998 colon 87.5% | KM12 colon 56.1%

O=c1oc2ccc(-c3ccc(F)cc3F)cc2c(=O)n1-c1ccc(Cl)c(C(F)(F)F)c1
active: RPMI-8226 leukemia 3.09% | OVCAR-8 ovarian 8.57% | SK-OV-3 ovarian -9.2% | OVCAR-3 ovarian 7.34% | NCI/ADR-RES ovarian 6.43% | T-47D breast -11% | MDA-MB-435 melanoma 7.88% | MCF7 breast 7.27% | HCT-116 colon 6.47% | KM12 colon 3.84%
inactive: OVCAR-5 ovarian 74.8% | OVCAR-4 ovarian 21.6% | IGROV1 ovarian 35.3% | HS 578T breast 14.6% | SW-620 colon 14.6% | HCC-2998 colon 25.6%

COc1ccc(C2Nc3nc(OC)n(C)c(=O)c3N=C3c4ccccc4C(=O)C32)cc1 (stereo not given)
inactive: RPMI-8226 leukemia 92.1% | OVCAR-8 ovarian 103% | OVCAR-5 ovarian 103% | OVCAR-4 ovarian 88.5% | SK-OV-3 ovarian 109% | IGROV1 ovarian 140% | OVCAR-3 ovarian 94.6% | HS 578T breast 100% | NCI/ADR-RES ovarian 97.6% | T-47D breast 101% | MDA-MB-435 melanoma 78.5% | SW-620 colon 90% | MCF7 breast 74.5% | HCT-116 colon 95.4% | HCC-2998 colon 103% | KM12 colon 75%

CC(C)(C)c1ccc(C2CC(=O)C3=C(C2)Nc2ccccc2N(C(=O)c2ccccc2Cl)C3c2ccc(F)cc2)cc1 (stereo not given)
inactive: RPMI-8226 leukemia 14.1% | OVCAR-5 ovarian 38.9% | SK-OV-3 ovarian 62.5% | HS 578T breast 81.5% | NCI/ADR-RES ovarian 24.3%
active: OVCAR-8 ovarian -12% | OVCAR-4 ovarian -68.3% | IGROV1 ovarian -26.7% | OVCAR-3 ovarian -28.5% | T-47D breast 9.46% | MDA-MB-435 melanoma -80.1% | SW-620 colon 2.52% | MCF7 breast -33.3% | HCT-116 colon 7.97% | HCC-2998 colon -21.2% | KM12 colon 9.1%

O=C1c2ccccc2C(=O)c2c1ccc1[nH]c(CCl)nc21
active: RPMI-8226 leukemia -40.3% | OVCAR-4 ovarian -20.4% | OVCAR-3 ovarian -35.9% | T-47D breast -21.5% | SW-620 colon -23.7% | MCF7 breast 6.47% | HCT-116 colon -6.49%
inactive: OVCAR-8 ovarian 20.1% | OVCAR-5 ovarian 70.4% | SK-OV-3 ovarian 37.6% | IGROV1 ovarian 15.2% | HS 578T breast 18.2% | NCI/ADR-RES ovarian 34.5% | MDA-MB-435 melanoma 28.6% | HCC-2998 colon 65.5% | KM12 colon 22.9%

Reference: PubChem BioAssay (NCI)
